# Values without a mark were called inactive. Records with an inconclusive call do not appear. Active and inactive are the calls of the source. The call rests on the fitted dose curve; in most records, active means well fitted curve in the direction sought with a large enough effect; inconclusive means small, poorly fitted or top-dose-only effect, or another doubt; inactive means no such curve, though single readings can be large; an effect the other way counts as inactive or inconclusive.
# Experiments:
# [1] = qHTS of pediatric cancer cell lines to identify multiple opportunities for drug repurposing: Primary screen for TC32 cells (AID 1347089); further: nearly all actives have a fitted effect of over 60% in size; further: potency means the concentration at half of the fitted maximal effect
# Procedure, shortened: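 A viability screen of TC32 cells was run over 48 h, with primary MIPE doses spanning 0.78 nM–46 µM and NPC doses 0.59 nM–46 µM. ATP luminescence (CellTiter-Glo) served as the read-out.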
# [2] = qHTS of pediatric cancer cell lines to identify multiple opportunities for drug repurposing: Primary screen for DAOY cells (AID 1347090); further: nearly all actives have a fitted effect of over 55% in size; further: potency means the concentration at half of the fitted maximal effect
# Procedure, shortened: (§1)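 Viability measured as metabolically active cells via CellTiter-Glo luminescence following 48 hours of compound exposure, 11-point dilutions in confirmatory testing. 500-1,000 cells/well plated 5 hours before dosing; controls were DMSO and 2.3 µM bortezomib.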
# [3] = qHTS of pediatric cancer cell lines to identify multiple opportunities for drug repurposing: Primary screen for SJ-GBM2 cells (AID 1347091); further: potency means the concentration at half of the fitted maximal effect
# Procedure, shortened: as §1
# [4] = qHTS of pediatric cancer cell lines to identify multiple opportunities for drug repurposing: Primary screen for A673 cells (AID 1347092); further: nearly all actives have a fitted effect of over 45% in size; further: potency means the concentration at half of the fitted maximal effect
# Procedure, shortened: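 Titration-based qHTS on A673 cells: MIPE compounds spanned 11 points (0.78 nM to 46 µM final), NPC compounds 8 points (0.59 nM to 46 µM final). Viability after 48 h was measured by ATP luminescence.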
# [5] = qHTS of pediatric cancer cell lines to identify multiple opportunities for drug repurposing: Primary screen for SK-N-MC cells (AID 1347093); further: potency means the concentration at half of the fitted maximal effect
# Procedure, shortened: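 Metabolically active cells were quantified by ATP-dependent luminescence (CellTiter-Glo, 15 min at room temperature) following 48 h treatment. Cells had been plated at 500-1,000 per well and settled for 5 h beforehand.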
# [6] = qHTS of pediatric cancer cell lines to identify multiple opportunities for drug repurposing: Primary screen for BT-37 cells (AID 1347094); further: potency means the concentration at half of the fitted maximal effect
# Procedure, shortened: (§2)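 Plated cells (500-1,000 per well, growth media) were allowed to settle for 5 hours, treated with compound dilutions for 48 hours, then lysed with CellTiter-Glo for 15 min at room temperature before luminescence reading.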
# [7] = qHTS of pediatric cancer cell lines to identify multiple opportunities for drug repurposing: Primary screen for NB-EBc1 cells (AID 1347095); further: potency means the concentration at half of the fitted maximal effect
# Procedure, shortened: as §2
# [8] = qHTS of pediatric cancer cell lines to identify multiple opportunities for drug repurposing: Primary screen for U-2 OS cells (AID 1347096); further: nearly all actives have a fitted effect of over 50% in size; further: potency means the concentration at half of the fitted maximal effect
# Procedure, shortened: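 Viability after 48 h compound treatment at 37C, 500-1,000 cells/well, read as ATP luminescence with CellTiter-Glo. Primary screens used 11-point (MIPE, 0.78 nM-46 µM) or 8-point (NPC, 0.59 nM-46 µM) final concentrations; follow-up screens used 11-point dilutions.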
# [9] = qHTS of pediatric cancer cell lines to identify multiple opportunities for drug repurposing: Primary screen for Saos-2 cells (AID 1347097); further: nearly all actives have a fitted effect of over 40% in size; further: potency means the concentration at half of the fitted maximal effect
# Procedure, shortened: as §2
# [10] = molecular target: Parathyroid hormone/parathyroid hormone-related peptide receptor (Homo sapiens) (UniProt Q03431); assay: qHTS for PTHR1 Agonists: Optimization Screen against the NCGC LOPAC library (AID 1347079);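 further: GloSensor cAMP luminescence in HEK-293 GP2 cells expressing human PTHR1 with IBMX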
# Chain of Parathyroid hormone/parathyroid hormone-related peptide receptor (Homo sapiens) (Q03431 whole entry, looked up): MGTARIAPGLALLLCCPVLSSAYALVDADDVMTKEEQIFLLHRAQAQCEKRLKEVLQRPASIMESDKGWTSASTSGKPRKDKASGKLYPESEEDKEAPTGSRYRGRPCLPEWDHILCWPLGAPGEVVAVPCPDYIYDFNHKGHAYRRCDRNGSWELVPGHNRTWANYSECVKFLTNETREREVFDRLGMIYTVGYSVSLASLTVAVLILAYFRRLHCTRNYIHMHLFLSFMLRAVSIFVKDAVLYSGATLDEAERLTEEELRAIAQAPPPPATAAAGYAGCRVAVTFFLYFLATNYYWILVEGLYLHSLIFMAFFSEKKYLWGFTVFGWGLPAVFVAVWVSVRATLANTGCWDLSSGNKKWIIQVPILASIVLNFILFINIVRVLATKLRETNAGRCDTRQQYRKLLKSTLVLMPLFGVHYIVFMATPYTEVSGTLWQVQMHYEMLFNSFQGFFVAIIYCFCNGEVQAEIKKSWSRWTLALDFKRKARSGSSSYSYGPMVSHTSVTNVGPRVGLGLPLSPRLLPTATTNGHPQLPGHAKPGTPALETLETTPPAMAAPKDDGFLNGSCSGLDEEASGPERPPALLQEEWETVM
# Procedure, shortened: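 Compounds were tested across a qHTS titration. PTHR1-expressing GP2 cells report cAMP rises via GloSensor luminescence after 1 hr compound exposure at 37C with IBMX present.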
SMILES,Potency [1],Potency [2],Potency [3],Potency [4],Potency [5],Potency [6],Potency [7],Potency [8],Potency [9],outcome [10]
Cc1ccc(C(=O)Nc2ccc(CN3CCN(C)CC3)c(C(F)(F)F)c2)cc1C#Cc1cnc2cccnn12,14700 nM (active),18700 nM (active),3720 nM (active),2350 nM (active),2350 nM (active),6850 nM (active),6620 nM (active),5900 nM (active),2350 nM (active),
COc1cccc2c(NCc3ccccc3)nc(-n3c(N)nc4ccccc43)nc12,inactive,9350 nM (active),9350 nM (active),5900 nM (active),3720 nM (active),7690 nM (active),9350 nM (active),9350 nM (active),,
Cc1ccc2nc(NC(=O)CSc3nc4c(c(=O)n3-c3ccccc3)SCC4)sc2c1,inactive,18700 nM (active),14800 nM (active),14800 nM (active),26400 nM (active),,,,,
CC1COC2(CCN(c3nc(=O)c4cc(C(F)(F)F)cc([N+](=O)[O-])c4s3)CC2)O1 (stereo not given),inactive,inactive,inactive,inactive,inactive,inactive,inactive,inactive,,
CC1=C(CO)C(=O)O[C@@H]([C@@H](C)[C@H]2CC[C@H]3[C@@H]4C[C@H]5O[C@]56[C@@H](O)C=CC(=O)[C@]6(C)[C@@H]4CC[C@]23C)C1,2340 nM (active),743 nM (active),372 nM (active),372 nM (active),132 nM (active),2170 nM (active),469 nM (active),inactive,,
CCN(CC)CCCCNc1ncc2cc(-c3cc(OC)cc(OC)c3)c(NC(=O)NC(C)(C)C)nc2n1,inactive,inactive,14800 nM (active),18700 nM (active),23500 nM (active),19300 nM (active),,,,
Cc1[nH]nc2ccc(-c3cncc(OC[C@@H](N)Cc4ccccc4)c3)cc12,4660 nM (active),2960 nM (active),743 nM (active),235 nM (active),526 nM (active),1220 nM (active),,,,
Cc1ccc(-c2ncn(-c3ccc(Nc4nccc(-c5cccc(N6CCOCC6)c5)n4)cc3)n2)cn1,330 nM (active),187 nM (active),105 nM (active),93.5 nM (active),66.2 nM (active),122 nM (active),209 nM (active),235 nM (active),93.5 nM (active),
OCCCNc1cc(-c2ccnc(Nc3cccc(Cl)c3)n2)ccn1,370 nM (active),187 nM (active),83.3 nM (active),46.9 nM (active),105 nM (active),243 nM (active),93.5 nM (active),,,
C=CC(=O)Nc1cccc(Oc2nc(Nc3ccc(N4CCN(C)CC4)cc3)ncc2Cl)c1,7390 nM (active),935 nM (active),1870 nM (active),935 nM (active),469 nM (active),21700 nM (active),2350 nM (active),4690 nM (active),,
O=c1c2ccccc2nc2n1CCc1c-2[nH]c2ccccc12,inactive,inactive,inactive,inactive,inactive,,inactive,inactive,,inactive
O=C(C=Cc1cccc(S(=O)(=O)Nc2ccccc2)c1)NO,9540 nM (active),8550 nM (active),2150 nM (active),4290 nM (active),1210 nM (active),7030 nM (active),1910 nM (active),5400 nM (active),6790 nM (active),
CNC(=O)c1cc(Oc2ccc(NC(=O)Nc3cc(C(C)(C)C)nn3-c3ccc4ncccc4c3)c(F)c2)ccn1,inactive,18700 nM (active),1320 nM (active),5900 nM (active),,,,,,
CC(C)[C@H](C(=O)Nc1ccc(C(=O)NO)cc1)c1ccccc1,3300 nM (active),1870 nM (active),590 nM (active),1180 nM (active),469 nM (active),2170 nM (active),526 nM (active),1180 nM (active),,
CC(C)c1ccc(Cn2ccc3c4c(N)nc(NC5CC5)nc4ccc32)cc1,4150 nM (active),14800 nM (active),3720 nM (active),2960 nM (active),743 nM (active),12200 nM (active),4690 nM (active),18700 nM (active),,
Nc1ccccc1NC(=O)c1ccc(CNc2nccc(-c3cccnc3)n2)cc1,6580 nM (active),7430 nM (active),2350 nM (active),2350 nM (active),187 nM (active),3060 nM (active),743 nM (active),4690 nM (active),2350 nM (active),
C=C1C(=CC=C2CCC[C@]3(C)[C@@H]([C@H](C)C=C[C@H](C)C(C)C)CC[C@@H]23)C[C@@H](O)C[C@@H]1O,11700 nM (active),1870 nM (active),743 nM (active),469 nM (active),469 nM (active),968 nM (active),526 nM (active),3720 nM (active),2960 nM (active),

SMILES,Potency [1],Potency [2],Potency [3],Potency [4],Potency [5],Potency [6],Potency [7],Potency [8],Potency [9],outcome [10]
Nc1ccn([C@@H]2CS[C@H](CO)O2)c(=O)n1,inactive,inactive,inactive,inactive,inactive,inactive,inactive,inactive,,
CCc1c2c(nc3ccc(O)cc13)-c1cc3c(c(=O)n1C2)COC(=O)[C@]3(O)CC,8.3 nM (active),29.6 nM (active),6.6 nM (active),7.4 nM (active),2.1 nM (active),8.6 nM (active),1 nM (active),inactive,18.7 nM (active),
CCn1cc(-c2ccnc3[nH]c(-c4cccc(CN(C)C)c4)cc23)c(-c2ccc(NC(=O)N(C)C)cc2)n1,104 nM (active),5900 nM (active),83.3 nM (active),4690 nM (active),46.9 nM (active),19300 nM (active),469 nM (active),18700 nM (active),3720 nM (active),
Cc1ccc(NC(=O)C2(c3ccc4c(c3)OC(F)(F)O4)CC2)nc1-c1cccc(C(=O)O)c1,234 nM (active),469 nM (active),37.2 nM (active),59 nM (active),46.9 nM (active),38.5 nM (active),66.2 nM (active),590 nM (active),148 nM (active),
CNC(=O)c1ccccc1Nc1nc(Nc2ccc(N3CCOCC3)cc2OC)ncc1Cl,3300 nM (active),14800 nM (active),2350 nM (active),1870 nM (active),209 nM (active),7690 nM (active),662 nM (active),18700 nM (active),1180 nM (active),
Nc1nc(Nc2ccc(S(N)(=O)=O)cc2)nn1C(=O)c1c(F)cccc1F,14700 nM (active),11800 nM (active),3720 nM (active),2960 nM (active),3320 nM (active),15300 nM (active),5260 nM (active),inactive,,
CC[C@H]1CN2CCc3cc(OC)c(OC)cc3[C@H]2C[C@@H]1C[C@@H]1NCCc2cc(OC)c(OC)cc21,1170 nM (active),935 nM (active),209 nM (active),118 nM (active),296 nM (active),544 nM (active),935 nM (active),1180 nM (active),526 nM (active),
Cc1nc2cnc3ccc(C#Cc4cccnc4)cc3c2n1-c1ccc(C(C)(C)C#N)cc1,330 nM (active),118 nM (active),332 nM (active),9.3 nM (active),46.9 nM (active),217 nM (active),,,,
CCN1CCN(Cc2ccc(-c3cc4c(N[C@H](C)c5ccccc5)ncnc4[nH]3)cc2)CC1,117 nM (active),1 nM (active),332 nM (active),1 nM (active),1 nM (active),153 nM (active),46.9 nM (active),18700 nM (active),,
CC(=O)Nc1nc(C)c(-c2ccc(Cl)c(S(=O)(=O)NCCO)c2)s1,4150 nM (active),5900 nM (active),1870 nM (active),1870 nM (active),132 nM (active),15300 nM (active),3720 nM (active),,,
c1nc2nc(Nc3ccc(N4CCOCC4)cc3)nc(NC3CCCCC3)c2[nH]1,4660 nM (active),18700 nM (active),1480 nM (active),4690 nM (active),935 nM (active),21700 nM (active),3720 nM (active),inactive,4690 nM (active),
O=C(NCCCNc1nc(Nc2cccc(NC(=O)N3CCCC3)c2)ncc1I)c1cccs1,2620 nM (active),14800 nM (active),2960 nM (active),7430 nM (active),1320 nM (active),24300 nM (active),23500 nM (active),inactive,3320 nM (active),
CN1CC[C@@H](c2c(O)cc(O)c3c(=O)cc(-c4ccccc4Cl)oc23)[C@@H](O)C1,466 nM (active),187 nM (active),52.6 nM (active),93.5 nM (active),118 nM (active),109 nM (active),74.3 nM (active),296 nM (active),148 nM (active),
CN(C)Cc1c(C(=O)NCCOc2ccc(C(=O)NO)cc2)oc2ccccc12,5870 nM (active),3720 nM (active),1050 nM (active),935 nM (active),743 nM (active),1930 nM (active),662 nM (active),2960 nM (active),2960 nM (active),
CCOc1ccccc1OCCNC(C)Cc1ccc(OC)c(S(N)(=O)=O)c1 (stereo not given),inactive,inactive,inactive,inactive,inactive,inactive,inactive,inactive,inactive,
Cc1cc(Nc2cc(NC(=O)c3c(Cl)cccc3Cl)ccn2)nc(N)n1,930 nM (active),1480 nM (active),590 nM (active),1180 nM (active),132 nM (active),544 nM (active),332 nM (active),18700 nM (active),1050 nM (active),

# — PubChem BioAssay (NCATS)
